Assay [1] in a line: qHTS assay to identify small molecule antagonists of the vitamin D receptor (VDR) signaling pathway - cell viability counter screen (AID 743225). Further: nearly all actives have a fitted effect of over 50% in size. Further: potency means the concentration at half of the fitted maximal effect. Put shortly: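 VDR-UAS-bla HEK 293T cells were plated and incubated 4 h at 37C, then dosed with compound plus 3 nM (final) 1-alpha,25-dihydroxyvitamin D3 for 16 h. After the 2 h beta-lactamase read, viability in the same wells was read as CellTiter-Glo luminescence after 30 min at room temperature.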
A general note: qHTS replaces the single test concentration by a dilution series.

The nature of assay [2]: qHTS assay to identify small molecule agonists of the NFkB signaling pathway (AID 1159509; active means well fitted curve in the direction sought with a large enough effect in the signal ratio in the repeat runs, not every such curve was filed as active; the % refers to the signal ratio). The procedure, abridged: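 Beta-lactamase reporter assay run in quantitative high-throughput format on an NF-kB-responsive ME-180 line, with 5 hr compound treatment and a FRET-based blue/green fluorescence readout.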
The nature of assay [3]: qHTS assay to identify small molecule agonists of the endoplasmic reticulum stress response signaling pathway (AID 1159516; active means well fitted activation curve with a large enough effect in the signal ratio in the repeat runs, not every such curve was filed as active; the % refers to the signal ratio). The procedure, abridged:
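Fluorescence at 460 and 530 nm (405 nm excitation) reports beta-lactamase from an ER stress response element in HeLa cells treated 5 hr at 37 C.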

A short description of assay [4]: qHTS assay to identify small molecule agonists of the endoplasmic reticulum stress response signaling pathway - cell viability counter screen (AID 1159517; calls by dose curve; further: nearly all actives have a fitted effect of over 50% in size; further: potency means the concentration at half of the fitted maximal effect). Put shortly:
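Cytotoxicity of test compounds toward ESRE-bla HeLa cells was assessed after 5 hr exposure. The luminescent CellTiter-Glo signal was measured 30 min after reagent addition.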

A short description of assay [5]: qHTS assay to identify small molecule antagonists of the retinoid-related orphan receptor gamma (ROR-gamma) signaling pathway - cell viability counter screen (AID 1159520). Further: nearly all actives have a fitted effect of over 50% in size. Further: potency means the concentration at half of the fitted maximal effect. Put shortly: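 Tet-on ROR gamma CHO cells (1,000/well) were plated 4 hr, given compounds in DMSO for 2 hr at 37 C, then induced with 1 uM final doxycycline for 16 hr. Viability was read as ATP by CellTiter-Glo luminescence after 30 min.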

The target of assay [6] is Nuclear receptor ROR-gamma (Homo sapiens) (UniProt P51449). The assay can be described thus: qHTS assay to identify small molecule antagonists of the retinoid-related orphan receptor gamma (ROR-gamma) signaling pathway (AID 1159521; further: nearly all actives have a fitted effect of over 50% in size; further: potency means the concentration at half of the fitted maximal effect). Put shortly: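 Tet-on ROR-gamma CHO cells with ROR response element-luciferase reporter; compounds added 2 hr before 1 uM doxycycline induction, then 16 hr at 37 C. Antagonism scored as decreased ONE-Glo luminescence.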

Assay [7] in a line: qHTS assay to identify small molecule agonists of the AP-1 signaling pathway - cell viability counter screen (AID 1159525; calls by dose curve; further: nearly all actives have a fitted effect of over 55% in size; further: potency means the concentration at half of the fitted maximal effect). Put shortly:
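Each titration point was normalised to DMSO and tetra n-octyl ammonium bromide controls. The read was Cell Titer Glo luminescence after 30 min at RT, following 5 h compound exposure of ME-180 AP-1-bla cells at 37 °C.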

Assay [8] is described as follows: qHTS assay to identify small molecule agonists of the AP-1 signaling pathway (AID 1159526; calls by dose curve).
The nature of assay [9]: qHTS assay to identify small molecule antagonists of the retinoid acid receptor (RAR) signaling pathway - cell viability counter screen (AID 1159551). Further: nearly all actives have a fitted effect of over 35% in size. The procedure, abridged:
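In this counter screen, the RARE-luciferase line C3RL4 was exposed for 6 h at 37 C and 5% CO2 to compounds with retinol at 1 uM final. Cellular ATP, read by luminescence, served as the viability measure.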

A short description of assay [10]: qHTS assay to identify small molecule agonists of the RXR signaling pathway - cell viability counter screen (AID 1159529). Further: nearly all actives have a fitted effect of over 50% in size. Further: potency means the concentration at half of the fitted maximal effect. Put shortly: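 RXR-alpha-UAS-bla HEK 293T cells in medium with 2% charcoal-stripped FBS were pre-incubated 5 hr, then compound-treated 16 hr at 37 C. Viability was read by CellTiter-Glo luminescence in the same wells as the beta-lactamase assay, with tetraoctyl ammonium bromide as positive control.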

Assay [11] can be described thus: qHTS assay to identify small molecule antagonists of the retinoic acid receptor (RAR) signaling pathway (AID 1159552; further: nearly all actives have a fitted effect of over 50% in size; further: potency means the concentration at half of the fitted maximal effect). The procedure, abridged: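 Retinol signaling pathway inhibitors screened in C3RL4 RARE-luciferase reporter cells seeded overnight at 37 C, then compounds added with 1 uM (final) retinol as pathway substrate. After 6 hr at 37 C, luciferase luminescence read after 30 min at room temperature.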

Assay [12] is described as follows: qHTS assay to identify small molecule agonists of the retinoic acid receptor (RAR) signaling pathway (AID 1159553). Further: potency means the concentration at half of the fitted maximal effect. As to conditions: C3RL4 RARE luciferase reporter, agonist, 6 h; activation: at 73.3 µM (top of the series). Put shortly:
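In this cell-based screen, 1,000 C3RL4 cells per well were cultured overnight, dosed with test chemicals in DMSO for 6 hr, and assessed for RARE luciferase luminescence.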

For assay [13], the target named is Retinoic acid receptor RXR-alpha (Homo sapiens) (UniProt P19793). Description: qHTS assay to identify small molecule agonists of the RXR signaling pathway (AID 1159527; calls by dose curve; further: nearly all actives have a fitted effect of over 35% in size; further: potency means the concentration at half of the fitted maximal effect). Put shortly:
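GeneBLAzer RXR-alpha-UAS-bla HEK 293T cells in 2% charcoal-stripped FBS medium were exposed to compounds for 16 hr at 37 C in agonist mode. Beta-lactamase reporter read as 460/530 nm FRET ratio after 2 hr substrate loading.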

Assay [14] in a line: qHTS assay to identify small molecule antagonists of the estrogen related receptor (ERR) signaling pathway - cell viability counter screen (AID 1224818). Put shortly:
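Viability of ERR cells, CellTiter-Fluor fluorescence; 17.5 h compound exposure at 37 C, DMSO vehicle; 30 min reagent incubation at 37 C/5% CO2.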

Assay [15] in a line: qHTS assay to identify small molecule antagonists of the estrogen related receptor (ERR) signaling pathway (AID 1224819). Put shortly:
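Seed ERR cells 2,000/well; rest 6 h at 37 C/5% CO2; pin compounds in DMSO; incubate 18 h at 37 C; add One-Glo; wait 30 min at room temperature; measure luminescence.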

The test system of assay [16] is estrogen-related receptor alpha (ERRalpha) with PGC-1alpha coactivator, human. The assay can be described thus: qHTS assay to identify small molecule antagonists of the estrogen related receptor signaling pathway with the pleiotropic PPARgamma coactivator (PGC) (AID 1224821; calls by dose curve). Put shortly: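 Screening used NTP's PGC/ERR cells, dosed via pin tool with compound in DMSO alongside positive and negative controls. After 18 h at 37 C, One-Glo reagent sat 30 min at room temperature before luminescence detection.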

Assay [17] is described as follows: qHTS assay to identify small molecule antagonists of the estrogen related receptor signaling pathway with the pleiotropic PPARgamma coactivator (PGC) cell viability counter screen (AID 1224822). Put shortly: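 17.5 h compound treatment of PGC/ERR cells at 37 C; readout CellTiter-Fluor fluorescence; run alongside the PGC/ERR antagonist screen to flag cytotoxic compounds.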

Each structure is given as a SMILES string. Inconclusive results are not listed. The source made the active and inactive calls. Unless noted, the call rests on the fitted dose curve; in most records, active means well fitted curve in the direction sought with a large enough effect in the repeat runs; inconclusive means weak or mixed curves; inactive means no such curve, though single readings can be large; an effect the other way counts as inactive or inconclusive.

Chain of Retinoic acid receptor RXR-alpha (Homo sapiens) (P19793 whole entry, looked up): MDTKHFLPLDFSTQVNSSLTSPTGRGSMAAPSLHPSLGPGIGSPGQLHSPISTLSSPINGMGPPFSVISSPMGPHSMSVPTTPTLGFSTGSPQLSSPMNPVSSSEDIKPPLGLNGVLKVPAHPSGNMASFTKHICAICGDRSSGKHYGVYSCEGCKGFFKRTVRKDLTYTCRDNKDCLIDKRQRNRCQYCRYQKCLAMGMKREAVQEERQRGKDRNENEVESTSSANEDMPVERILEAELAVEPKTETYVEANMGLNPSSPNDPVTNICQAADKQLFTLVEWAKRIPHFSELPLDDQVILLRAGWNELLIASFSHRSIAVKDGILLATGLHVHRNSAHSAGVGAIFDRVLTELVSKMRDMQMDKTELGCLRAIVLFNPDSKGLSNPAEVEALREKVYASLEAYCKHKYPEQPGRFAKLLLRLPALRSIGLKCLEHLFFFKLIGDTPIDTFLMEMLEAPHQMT

Turning to `CC(C)(O)c1ccc(CNC(=O)c2cccnc2Oc2ccc3nonc3c2)cc1`, the Potency result in assay [1], in [2], in assay [3], in [4], in assay [5] and in assay [6] was “inactive” in each case. The Potency result in assay [7], in assay [8] and in assay [9] was “inactive” in each case.
For the compound `CCCCCC#CC(=O)OC`, the Potency entry in assay [1], in assay [2], in assay [3], in [4], in assay [5] and in assay [6] was “inactive” throughout. Besides, the Potency entry in assay [7], in assay [8], in assay [10] and in assay [9] was “inactive” throughout.
As for `CCCCCCCCCI`, the Potency result in [1], in assay [2], in assay [3], in assay [4], in assay [5] and in assay [6] was “inactive” each time. Moreover, the Potency entry in assay [7], in assay [10], in assay [9], in [11] and in [12] was “inactive” each time.
Turning to `Cc1ccc(OC(=O)c2ccccc2O)cc1`, the Potency result in assay [2], in [3], in assay [4], in assay [5], in [6] and in [7] was “inactive” in each case. The Potency result in [8], in assay [10], in assay [9] and in assay [11] was “inactive” in each case. Moreover, the Potency in assay [12] is 6.86 µM (active).
On to `NC1[C@H]2CN(c3nc4c(cc3F)c(=O)c(C(=O)O)cn4-c3ccc(F)cc3F)C[C@@H]12` (stereo partly specified), for which the Potency result in assay [2], in assay [3], in [4], in assay [5], in [6] and in [7] was “inactive” in each case. For the same compound, the Potency entry in assay [8], in assay [10] and in assay [9] was “inactive” in each case. Further, the Potency in [13] was 19 µM (active). In addition, the compound was classed as inactive in assay [14], in assay [15], in assay [16] and in assay [17].
On to `N#[N+]c1ccc2c(S(=O)(=O)[O-])cccc2c1O`, for which the Potency entry in [1], in assay [2], in [3], in assay [4], in [5] and in [6] was “inactive” each time. For the same compound, the Potency result in assay [8], in [13], in assay [10], in [9] and in [11] was “inactive” each time.
On to `CCCCCCCCC(CCCCCC)C(=O)O` (stereo unspecified), for which the Potency result in assay [2], in assay [3], in assay [5], in assay [6] and in assay [9] was “inactive” in each case. Further, the Potency in assay [4] is 54.9 µM (active); in [7], 49 µM (active).
`CC(C)C[C@H](NC(=O)[C@H](CCc1ccccc1)NC(=O)CN1CCOCC1)C(=O)N[C@@H](Cc1ccccc1)C(=O)N[C@@H](CC(C)C)C(=O)[C@@]1(C)CO1`: the Potency entry in assay [2], in [3], in assay [4], in assay [7], in assay [8] and in [10] was “inactive” throughout. In addition, the Potency result in assay [9] and in assay [11] was “inactive” in each case. Further, the values for the Potency in assay [5], in assay [6] and in assay [12] were 0.75 µM (active), 1.19 µM (active) and 0.0473 µM (active), respectively.
On to `COc1cc(C(=O)NC2CCN(C)CC2)ccc1Nc1ncc2c(n1)N(C1CCCC1)CC(F)(F)C(=O)N2C`, for which the Potency is 7.11 µM (active) in [1]; 50.4 µM (active) in [4]; 22.3 µM (active) in [5]; 15.8 µM (active) in assay [6]; 6.34 µM (active) in assay [7]; 31.8 µM (active) in assay [10]. In addition, in assay [11], the Potency is 2.5 µM (active). The Potency entry in assay [2], in assay [3] and in assay [8] was “inactive” in each case.
Take `O=C(/C=C/c1ccccc1)OCCc1ccccc1`: the Potency entry in assay [1], in assay [2], in assay [3], in [4], in assay [5] and in [6] was “inactive” in each case. The Potency entry in assay [7], in [8], in [10], in assay [9] and in [11] was “inactive” each time.
`CCC(C)(C)OC`: the Potency result in assay [1], in assay [2], in assay [3], in assay [4], in assay [5] and in [6] was “inactive” throughout. Further, the Potency entry in assay [7], in [8], in assay [9] and in [11] was “inactive” in each case. The Potency in assay [10] is 48.8 µM (active).

For the origin of these results see PubChem BioAssay (Tox21).
